Publication PMC7862700, “An all-to-all approach to the identification of sequence-specific readers for epigenetic DNA modifications on cytosine”

Assays:
Test in all cases: DAPPL (digital affinity profiling via proximity ligation, sequencing); 10 mM Tris-HCl pH 7.5, 50 mM NaCl, 1 mM DTT, 4% glycerol, room temperature, 30 min; GST-TFs on glutathione beads, 16-mer random dsDNA library, 0.1% formaldehyde crosslink after washing; high values mean tight binding
FEV = molecular target: T1, FEV (Homo sapiens, UniProt Q99581 1-238); conditions: protein: recombinant; tags: N-terminal GST; dsDNA, one strand shown
T1 sequence: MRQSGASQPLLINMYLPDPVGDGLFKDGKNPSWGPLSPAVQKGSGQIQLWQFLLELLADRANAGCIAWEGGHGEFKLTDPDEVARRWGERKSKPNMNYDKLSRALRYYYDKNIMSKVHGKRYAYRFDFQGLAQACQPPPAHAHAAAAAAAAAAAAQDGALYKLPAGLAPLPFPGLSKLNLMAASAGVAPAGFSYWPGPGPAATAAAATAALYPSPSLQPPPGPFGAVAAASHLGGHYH
Summary of the method: (§1)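 Yeast served to express human transcription factors as GST fusions, which were then captured on glutathione beads and labelled with DNA barcodes. Pooled with a tag-only sample, they were incubated with 200 nmole of a 16-mer random double-stranded DNA library for 30 min at room temperature in Tris/NaCl/DTT/glycerol buffer, washed, crosslinked with 0.1% formaldehyde, ligated by proximity, amplified by PCR and sequenced. Dividing each hexamer's read frequency for a factor by its frequency for the tag-only sample gives the binding signal.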

ETV5 = ETV5 (Homo sapiens, UniProt P41161 1-510); conditions: protein: recombinant; tags: N-terminal GST; dsDNA, one strand shown
Summary of the method: as §1

HSF1 = HSF1 (Homo sapiens, UniProt Q00613 1-529); conditions: protein: recombinant; tags: N-terminal GST; chain copies: 3; dsDNA, one strand shown
Summary of the method: as §1

SPIC = molecular target: T2, SPIC (Homo sapiens, UniProt Q8N5J4 1-248); conditions: protein: recombinant; tags: N-terminal GST; dsDNA, one strand shown
T2 sequence: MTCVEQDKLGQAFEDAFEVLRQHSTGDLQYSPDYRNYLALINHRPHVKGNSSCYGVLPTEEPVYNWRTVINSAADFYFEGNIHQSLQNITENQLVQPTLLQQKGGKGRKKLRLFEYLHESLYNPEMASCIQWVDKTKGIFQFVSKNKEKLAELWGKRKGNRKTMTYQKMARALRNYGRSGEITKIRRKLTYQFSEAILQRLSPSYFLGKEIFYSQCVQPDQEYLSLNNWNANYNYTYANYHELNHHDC
Summary of the method: as §1

ELF4 = ELF4 (Homo sapiens, UniProt Q99607 1-663); conditions: protein: recombinant; tags: N-terminal GST; dsDNA, one strand shown
Summary of the method: as §1

ELK4 = molecular target: T3, ELK4 (Homo sapiens, UniProt P28324-2 1-405); conditions: protein: recombinant; tags: N-terminal GST; dsDNA, one strand shown
T3 sequence: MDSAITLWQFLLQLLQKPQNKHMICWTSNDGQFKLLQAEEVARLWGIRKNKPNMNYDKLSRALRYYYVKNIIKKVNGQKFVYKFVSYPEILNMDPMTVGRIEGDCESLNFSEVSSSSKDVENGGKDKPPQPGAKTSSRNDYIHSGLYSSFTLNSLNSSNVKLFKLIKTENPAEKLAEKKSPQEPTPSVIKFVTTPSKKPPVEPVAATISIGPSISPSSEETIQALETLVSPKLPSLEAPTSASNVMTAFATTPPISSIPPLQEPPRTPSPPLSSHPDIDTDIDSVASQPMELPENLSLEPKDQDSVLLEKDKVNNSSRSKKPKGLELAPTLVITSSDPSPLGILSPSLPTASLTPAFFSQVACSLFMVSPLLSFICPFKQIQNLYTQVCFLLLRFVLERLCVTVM
Summary of the method: as §1

ETV2 = molecular target: T4, ETV2 (Homo sapiens, UniProt O00321 1-342); conditions: protein: recombinant; tags: N-terminal GST; dsDNA, one strand shown
T4 sequence: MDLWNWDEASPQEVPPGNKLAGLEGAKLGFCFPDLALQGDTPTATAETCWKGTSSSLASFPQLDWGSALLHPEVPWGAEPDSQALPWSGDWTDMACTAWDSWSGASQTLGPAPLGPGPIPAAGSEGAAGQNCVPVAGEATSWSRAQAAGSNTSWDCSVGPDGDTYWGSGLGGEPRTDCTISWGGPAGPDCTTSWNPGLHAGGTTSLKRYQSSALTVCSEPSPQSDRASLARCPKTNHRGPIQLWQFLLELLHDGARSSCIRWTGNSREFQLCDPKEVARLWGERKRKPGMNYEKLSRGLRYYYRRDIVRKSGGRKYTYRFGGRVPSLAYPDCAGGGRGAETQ
Summary of the method: as §1

CRX = CRX (Homo sapiens, UniProt O43186 1-299); conditions: protein: recombinant; tags: N-terminal GST; dsDNA, one strand shown
Summary of the method: as §1

ETV1 = ETV1 (Homo sapiens, UniProt P50549 1-477); conditions: protein: recombinant; tags: N-terminal GST; dsDNA, one strand shown
Summary of the method: as §1

ERF = molecular target: T5, ERF (Homo sapiens, UniProt P50548 1-548); conditions: protein: recombinant; tags: N-terminal GST; dsDNA, one strand shown
T5 sequence: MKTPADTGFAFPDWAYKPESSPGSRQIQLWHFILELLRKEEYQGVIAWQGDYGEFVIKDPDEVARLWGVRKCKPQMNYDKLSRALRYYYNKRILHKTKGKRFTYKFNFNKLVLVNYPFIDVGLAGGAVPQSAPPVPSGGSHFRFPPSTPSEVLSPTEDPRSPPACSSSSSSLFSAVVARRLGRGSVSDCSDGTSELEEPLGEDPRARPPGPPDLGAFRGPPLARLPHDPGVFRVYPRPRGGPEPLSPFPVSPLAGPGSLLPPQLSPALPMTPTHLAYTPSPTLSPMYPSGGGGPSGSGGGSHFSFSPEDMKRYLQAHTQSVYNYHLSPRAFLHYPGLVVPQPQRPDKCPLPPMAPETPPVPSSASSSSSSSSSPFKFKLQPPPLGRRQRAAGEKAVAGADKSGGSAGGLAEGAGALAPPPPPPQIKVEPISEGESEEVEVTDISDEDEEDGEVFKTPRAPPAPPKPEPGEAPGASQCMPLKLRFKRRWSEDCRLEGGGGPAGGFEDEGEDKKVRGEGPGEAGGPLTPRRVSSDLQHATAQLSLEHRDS
Summary of the method: as §1

ETV3L = molecular target: T6, ETV3L (Homo sapiens, UniProt Q6ZN32 1-361); conditions: protein: recombinant; tags: N-terminal GST; dsDNA, one strand shown
T6 sequence: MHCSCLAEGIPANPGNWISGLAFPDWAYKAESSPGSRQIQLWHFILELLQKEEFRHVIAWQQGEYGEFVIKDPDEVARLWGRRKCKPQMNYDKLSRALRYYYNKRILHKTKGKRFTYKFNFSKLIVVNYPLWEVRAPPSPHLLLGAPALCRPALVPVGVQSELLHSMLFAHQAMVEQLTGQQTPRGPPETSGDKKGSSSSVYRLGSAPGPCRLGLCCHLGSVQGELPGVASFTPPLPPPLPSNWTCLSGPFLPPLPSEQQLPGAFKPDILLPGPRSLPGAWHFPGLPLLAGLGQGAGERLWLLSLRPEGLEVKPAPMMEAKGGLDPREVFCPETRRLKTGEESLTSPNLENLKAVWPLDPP
Summary of the method: as §1

ETS2 = molecular target: T7, ETS2 (Homo sapiens, UniProt P15036 1-469); conditions: protein: recombinant; tags: N-terminal GST; dsDNA, one strand shown
T7 sequence: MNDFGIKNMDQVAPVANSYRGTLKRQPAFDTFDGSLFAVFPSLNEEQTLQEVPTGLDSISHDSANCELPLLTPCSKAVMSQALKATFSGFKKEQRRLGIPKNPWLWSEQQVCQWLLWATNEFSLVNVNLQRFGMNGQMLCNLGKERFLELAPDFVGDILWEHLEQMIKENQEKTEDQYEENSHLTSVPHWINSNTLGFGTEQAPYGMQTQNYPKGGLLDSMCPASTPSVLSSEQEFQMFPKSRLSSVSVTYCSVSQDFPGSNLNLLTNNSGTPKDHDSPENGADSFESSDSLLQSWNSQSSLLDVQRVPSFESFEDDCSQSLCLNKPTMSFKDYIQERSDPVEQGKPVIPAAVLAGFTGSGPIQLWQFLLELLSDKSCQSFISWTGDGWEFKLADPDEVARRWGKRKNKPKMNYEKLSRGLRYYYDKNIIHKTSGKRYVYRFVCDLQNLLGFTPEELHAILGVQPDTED
Summary of the method: as §1

SPDEF = molecular target: T8, SPDEF (Homo sapiens, UniProt O95238 1-335); conditions: protein: recombinant; tags: N-terminal GST; dsDNA, one strand shown
T8 sequence: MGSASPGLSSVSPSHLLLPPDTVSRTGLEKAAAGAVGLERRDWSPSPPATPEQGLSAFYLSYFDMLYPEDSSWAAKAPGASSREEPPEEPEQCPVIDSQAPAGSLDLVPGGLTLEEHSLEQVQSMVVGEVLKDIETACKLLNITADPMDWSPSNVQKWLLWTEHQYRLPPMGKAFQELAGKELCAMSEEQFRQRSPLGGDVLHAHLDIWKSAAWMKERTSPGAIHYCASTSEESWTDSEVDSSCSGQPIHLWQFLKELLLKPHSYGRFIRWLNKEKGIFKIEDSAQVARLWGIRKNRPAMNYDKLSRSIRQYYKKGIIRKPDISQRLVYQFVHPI
Summary of the method: as §1

ETV7 = molecular target: T9, ETV7 (Homo sapiens, UniProt Q9Y603 1-341); conditions: protein: recombinant; tags: N-terminal GST; dsDNA, one strand shown
T9 sequence: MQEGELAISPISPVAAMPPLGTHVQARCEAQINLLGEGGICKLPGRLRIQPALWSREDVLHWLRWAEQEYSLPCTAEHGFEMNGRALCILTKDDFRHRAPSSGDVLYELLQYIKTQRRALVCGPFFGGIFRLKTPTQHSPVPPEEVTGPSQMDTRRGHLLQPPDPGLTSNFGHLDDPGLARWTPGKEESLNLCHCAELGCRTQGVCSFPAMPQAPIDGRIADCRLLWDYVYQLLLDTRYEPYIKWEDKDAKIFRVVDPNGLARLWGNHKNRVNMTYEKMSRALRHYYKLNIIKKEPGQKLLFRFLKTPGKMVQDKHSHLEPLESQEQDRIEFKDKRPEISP
Summary of the method: as §1

ELF5 = molecular target: T10, ELF5 (Homo sapiens, UniProt Q9UKW6-2 1-255); conditions: protein: recombinant; tags: N-terminal GST; dsDNA, one strand shown
T10 sequence: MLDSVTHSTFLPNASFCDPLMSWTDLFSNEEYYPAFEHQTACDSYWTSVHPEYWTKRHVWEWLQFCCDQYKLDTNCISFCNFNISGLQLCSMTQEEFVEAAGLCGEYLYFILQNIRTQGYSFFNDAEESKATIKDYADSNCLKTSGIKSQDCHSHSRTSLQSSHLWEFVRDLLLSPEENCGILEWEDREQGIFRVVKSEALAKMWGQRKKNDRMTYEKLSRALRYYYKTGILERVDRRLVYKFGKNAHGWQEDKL
Summary of the method: as §1

ETV3 = molecular target: T11, ETV3 (Homo sapiens, UniProt P41162-2 1-143); conditions: protein: recombinant; tags: N-terminal GST; dsDNA, one strand shown
T11 sequence: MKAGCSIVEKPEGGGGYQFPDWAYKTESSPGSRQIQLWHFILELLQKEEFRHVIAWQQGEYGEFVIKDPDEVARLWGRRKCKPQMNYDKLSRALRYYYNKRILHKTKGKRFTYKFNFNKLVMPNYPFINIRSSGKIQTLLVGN
Summary of the method: as §1

ETV6 = ETV6 (Homo sapiens, UniProt P41212 1-452); conditions: protein: recombinant; tags: N-terminal GST; dsDNA, one strand shown
Summary of the method: as §1

ETV6, sequence (P41212 whole entry): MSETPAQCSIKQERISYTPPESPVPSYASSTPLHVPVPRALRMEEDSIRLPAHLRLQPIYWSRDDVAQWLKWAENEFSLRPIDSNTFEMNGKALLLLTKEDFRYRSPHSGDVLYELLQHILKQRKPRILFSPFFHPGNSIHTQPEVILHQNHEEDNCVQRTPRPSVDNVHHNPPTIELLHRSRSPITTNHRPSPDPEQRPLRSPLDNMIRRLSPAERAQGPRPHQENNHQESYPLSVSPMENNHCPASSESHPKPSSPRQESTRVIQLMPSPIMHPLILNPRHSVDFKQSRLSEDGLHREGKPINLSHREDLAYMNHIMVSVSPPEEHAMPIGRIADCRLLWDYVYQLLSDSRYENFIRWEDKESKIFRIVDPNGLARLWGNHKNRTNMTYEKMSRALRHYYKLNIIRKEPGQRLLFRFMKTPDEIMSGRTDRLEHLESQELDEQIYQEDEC
ETV1, sequence (P50549 whole entry): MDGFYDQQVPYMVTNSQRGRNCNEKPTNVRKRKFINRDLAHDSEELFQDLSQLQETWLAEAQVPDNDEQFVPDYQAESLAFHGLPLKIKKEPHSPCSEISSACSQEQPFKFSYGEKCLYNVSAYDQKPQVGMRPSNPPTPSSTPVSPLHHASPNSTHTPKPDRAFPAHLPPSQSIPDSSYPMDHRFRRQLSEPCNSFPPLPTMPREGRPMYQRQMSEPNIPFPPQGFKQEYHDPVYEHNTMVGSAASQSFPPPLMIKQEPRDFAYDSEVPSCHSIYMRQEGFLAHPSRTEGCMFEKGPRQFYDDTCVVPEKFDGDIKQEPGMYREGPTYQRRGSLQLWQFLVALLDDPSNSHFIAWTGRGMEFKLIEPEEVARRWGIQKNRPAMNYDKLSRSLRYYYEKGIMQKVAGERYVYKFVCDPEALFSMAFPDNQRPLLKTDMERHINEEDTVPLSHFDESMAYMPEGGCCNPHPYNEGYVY
ETV5, sequence (P41161 whole entry): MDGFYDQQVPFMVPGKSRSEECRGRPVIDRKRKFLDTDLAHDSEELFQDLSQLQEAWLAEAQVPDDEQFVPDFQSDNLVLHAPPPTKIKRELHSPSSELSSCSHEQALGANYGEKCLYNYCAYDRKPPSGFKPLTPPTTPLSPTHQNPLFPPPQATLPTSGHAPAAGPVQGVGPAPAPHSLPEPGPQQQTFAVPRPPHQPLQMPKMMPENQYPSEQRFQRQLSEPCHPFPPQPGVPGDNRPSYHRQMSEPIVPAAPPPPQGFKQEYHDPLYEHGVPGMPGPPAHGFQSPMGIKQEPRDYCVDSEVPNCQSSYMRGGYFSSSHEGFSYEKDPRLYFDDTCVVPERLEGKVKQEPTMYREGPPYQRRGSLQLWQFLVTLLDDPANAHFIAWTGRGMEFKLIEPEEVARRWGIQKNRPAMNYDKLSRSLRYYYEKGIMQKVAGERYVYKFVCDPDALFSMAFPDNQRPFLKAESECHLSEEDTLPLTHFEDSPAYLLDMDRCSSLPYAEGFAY
HSF1, sequence (Q00613 whole entry): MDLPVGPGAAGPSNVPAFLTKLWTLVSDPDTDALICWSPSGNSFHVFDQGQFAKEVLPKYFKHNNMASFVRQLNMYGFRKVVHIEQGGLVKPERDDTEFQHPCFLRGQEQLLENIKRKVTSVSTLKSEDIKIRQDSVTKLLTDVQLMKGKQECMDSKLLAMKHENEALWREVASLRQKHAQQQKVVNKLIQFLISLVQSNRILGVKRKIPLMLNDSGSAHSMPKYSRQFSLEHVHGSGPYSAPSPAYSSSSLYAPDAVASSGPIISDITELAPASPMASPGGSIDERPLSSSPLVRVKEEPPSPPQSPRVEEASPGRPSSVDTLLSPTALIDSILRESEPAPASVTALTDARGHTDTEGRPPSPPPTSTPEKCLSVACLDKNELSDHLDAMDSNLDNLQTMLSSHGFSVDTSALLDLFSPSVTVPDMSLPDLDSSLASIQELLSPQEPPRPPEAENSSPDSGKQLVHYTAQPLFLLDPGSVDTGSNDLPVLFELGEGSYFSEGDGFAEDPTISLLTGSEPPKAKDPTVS
ELF4, sequence (Q99607 whole entry): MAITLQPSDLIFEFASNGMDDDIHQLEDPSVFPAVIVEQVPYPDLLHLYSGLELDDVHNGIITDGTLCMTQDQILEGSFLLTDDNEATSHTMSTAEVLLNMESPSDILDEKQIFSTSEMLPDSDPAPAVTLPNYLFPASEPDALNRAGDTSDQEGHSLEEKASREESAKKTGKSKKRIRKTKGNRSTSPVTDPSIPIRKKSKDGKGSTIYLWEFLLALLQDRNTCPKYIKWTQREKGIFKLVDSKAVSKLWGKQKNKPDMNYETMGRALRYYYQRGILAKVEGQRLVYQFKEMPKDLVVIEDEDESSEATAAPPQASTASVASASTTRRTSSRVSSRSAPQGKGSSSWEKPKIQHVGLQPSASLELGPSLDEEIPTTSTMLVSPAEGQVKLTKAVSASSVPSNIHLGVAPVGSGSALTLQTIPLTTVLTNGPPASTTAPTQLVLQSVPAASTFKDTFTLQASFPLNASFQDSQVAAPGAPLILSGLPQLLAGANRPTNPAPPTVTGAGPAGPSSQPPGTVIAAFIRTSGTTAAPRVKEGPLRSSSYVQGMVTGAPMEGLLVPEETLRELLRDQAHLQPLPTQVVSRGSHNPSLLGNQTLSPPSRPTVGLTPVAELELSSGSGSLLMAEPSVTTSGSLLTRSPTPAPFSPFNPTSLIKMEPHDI
CRX, sequence (O43186 whole entry): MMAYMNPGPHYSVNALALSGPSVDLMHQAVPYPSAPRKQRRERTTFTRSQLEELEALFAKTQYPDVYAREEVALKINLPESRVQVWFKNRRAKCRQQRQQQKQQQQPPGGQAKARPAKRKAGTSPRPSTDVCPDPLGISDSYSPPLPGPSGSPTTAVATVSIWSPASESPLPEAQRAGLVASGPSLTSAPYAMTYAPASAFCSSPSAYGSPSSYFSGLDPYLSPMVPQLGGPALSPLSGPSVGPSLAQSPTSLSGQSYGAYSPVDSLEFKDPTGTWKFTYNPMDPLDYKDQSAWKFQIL

Row | Sequence | binding signal (FEV) | binding signal (ETV5) | binding signal (HSF1) | binding signal (SPIC) | binding signal (ELF4) | binding signal (ELK4) | binding signal (ETV2) | binding signal (CRX) | binding signal (ETV1) | binding signal (ERF) | binding signal (ETV3L) | binding signal (ETS2) | binding signal (SPDEF) | binding signal (ETV7) | binding signal (ELF5) | binding signal (ETV3) | binding signal (ETV6)
1 | TCGCAA | 1.11 fold enrichment (6-mer frequency, TF over GST control) | 1.06 fold enrichment (6-mer frequency, TF over GST control) | 1.22 fold enrichment (6-mer frequency, TF over GST control) | 1.32 fold enrichment (6-mer frequency, TF over GST control) | 1.15 fold enrichment (6-mer frequency, TF over GST control) | 1.03 fold enrichment (6-mer frequency, TF over GST control) | 1.18 fold enrichment (6-mer frequency, TF over GST control) | 1.05 fold enrichment (6-mer frequency, TF over GST control) | 1.1 fold enrichment (6-mer frequency, TF over GST control) | 1.27 fold enrichment (6-mer frequency, TF over GST control) | 1.1 fold enrichment (6-mer frequency, TF over GST control) | 1.05 fold enrichment (6-mer frequency, TF over GST control) | 1.09 fold enrichment (6-mer frequency, TF over GST control) | 1.01 fold enrichment (6-mer frequency, TF over GST control) | 1.06 fold enrichment (6-mer frequency, TF over GST control) | 1.13 fold enrichment (6-mer frequency, TF over GST control) | 1.09 fold enrichment (6-mer frequency, TF over GST control)
2 | TTTTAG | 1.14 fold enrichment (6-mer frequency, TF over GST control) | 1.09 fold enrichment (6-mer frequency, TF over GST control) | 1.19 fold enrichment (6-mer frequency, TF over GST control) | 1.13 fold enrichment (6-mer frequency, TF over GST control) | 1.24 fold enrichment (6-mer frequency, TF over GST control) | 1.1 fold enrichment (6-mer frequency, TF over GST control) | 1.13 fold enrichment (6-mer frequency, TF over GST control) | 1.48 fold enrichment (6-mer frequency, TF over GST control) | 1.19 fold enrichment (6-mer frequency, TF over GST control) | 1.26 fold enrichment (6-mer frequency, TF over GST control) | 1.26 fold enrichment (6-mer frequency, TF over GST control) | 1.2 fold enrichment (6-mer frequency, TF over GST control) | 1.12 fold enrichment (6-mer frequency, TF over GST control) | 1.24 fold enrichment (6-mer frequency, TF over GST control) | 1.06 fold enrichment (6-mer frequency, TF over GST control) | 1.21 fold enrichment (6-mer frequency, TF over GST control) | 1.19 fold enrichment (6-mer frequency, TF over GST control)
